Test results reported in PubChem BioAssay (NCI).
The panel holds about 79,000 compounds, 15% with a hit somewhere; the sample as a whole holds those more often. Unmarked numbers belong to inactive results. Activity calls are given as the source filed them. No stated cut-off is given here; in the data, active means growth inhibition above about 70%; inactive means the rest.

What was measured:
[1] = NCI Yeast Anticancer Drug Screen. Data for the rad50 strain (AID 155);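 further: 0% = growth of vehicle-only cultures of the same strain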; details: S. cerevisiae rad50 strain growth inhibition, stronger effect = higher value
How it was run: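 Yeast carrying a defined DNA repair defect were exposed to test compounds, and growth was compared with vehicle-treated controls to give percent inhibition.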

[2] = NCI Yeast Anticancer Drug Screen. Data for the mec2-1 strain (AID 157); details: S. cerevisiae mec2-1 strain, stronger effect = higher value
How it was run: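 Strain: mec2-1 (DNA repair/cell cycle alteration). Compound exposure, then growth measured; inhibition expressed relative to vehicle.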

[3] = NCI Yeast Anticancer Drug Screen. Data for the sgs1 mgt1 strain (AID 161);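 further: 0% = growth of cultures given vehicle only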; details: S. cerevisiae sgs1 mgt1 strain, stronger effect = higher value
How it was run: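 Genetically altered yeast, compound exposure, growth inhibition relative to vehicle.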

[4] = NCI Yeast Anticancer Drug Screen. Data for the cln2 rad14 strain (AID 165);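 further: 0% = growth equal to vehicle treated cultures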; details: S. cerevisiae cln2 rad14 strain, stronger effect = higher value
How it was run: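 Compounds are applied to the cln2 rad14 yeast strain, and growth is then compared with that of vehicle-treated cultures to give inhibition.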

[5] = NCI Yeast Anticancer Drug Screen. Data for the bub3 strain (AID 167); details: S. cerevisiae bub3 mutant strain, stronger effect = higher value
How it was run: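 Compounds were applied to a genetically altered yeast strain carrying a cell-cycle control defect. Growth inhibition was scored against vehicle-treated controls.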

[6] = NCI Yeast Anticancer Drug Screen. Data for the mlh1 rad18 strain (AID 175); details: S. cerevisiae mlh1 rad18 strain growth inhibition, stronger effect = higher value
How it was run: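 Read-out is yeast growth inhibition, calculated against vehicle-only controls. The compound was applied to a strain engineered with DNA damage repair alterations.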

[7] = at 5.0 µM (retest, dose inferred, filed as 0.5)
[8] = at 50.0 µM (retest, dose inferred, filed as 5.0)

SMILES	growth inhibition [1, 7]	growth inhibition [1, 8]	growth inhibition ([1]; at 50.0 µM)	growth inhibition [2, 7]	growth inhibition [2, 8]	growth inhibition ([2]; at 50.0 µM)	growth inhibition [3, 7]	growth inhibition [3, 8]	growth inhibition ([3]; at 50.0 µM)	growth inhibition [4, 7]	growth inhibition [4, 8]	growth inhibition ([4]; at 50.0 µM)	growth inhibition [5, 7]	growth inhibition [5, 8]	growth inhibition ([5]; at 50.0 µM)	growth inhibition [6, 7]	growth inhibition [6, 8]	growth inhibition ([6]; at 50.0 µM)
CCOC(=O)CSC(=S)Nc1ccc(Cl)cc1	0%	88% (active)	88.9% (active)	-2%	91% (active)	21.1%	5%	95% (active)	87.5% (active)	-5%	36%	-26.8%	-9%	61%	50.5%	6%	98% (active)	93.7% (active)
O=C(OC1C2CCC2C2CC21)c1cc([N+](=O)[O-])cc([N+](=O)[O-])c1 (stereo not given)	-9%	97% (active)	10.9%	4%	99% (active)	98.1% (active)	32%	99% (active)	13%	3%	98% (active)	97.8% (active)	6%	98% (active)	62.2%	42%	99% (active)	58.9%
O=C1C(c2c[nH]c3ccccc23)=Nc2ccc(Br)cc21	19%	33%	86.8% (active)	26%	35%	61.4%	25%	29%	73% (active)	15%	34%	53.5%	45%	53%	90% (active)	24%	35%	83.7% (active)
COc1ccc(C2C3CCCC(C(c4ccc(OC)cc4)N2C)C32NC(=O)NC2=O)cc1 (stereo not given)	63%	98% (active)	97.2% (active)	25%	98% (active)	98% (active)	23%	98% (active)	97.8% (active)	2%	97% (active)	97.2% (active)	3%	97% (active)	97.8% (active)	29%	95% (active)	97.6% (active)
Cc1ccccc1N=NC(C(=O)c1ccccc1)C(=O)c1ccccc1	7%	94% (active)	93.2% (active)	-14%	96% (active)	94% (active)	15%	93% (active)	92.2% (active)	3%	95% (active)	90% (active)	5%	97% (active)	92.8% (active)	-8%	97% (active)	91.8% (active)
COc1ccccc1C(=O)c1ccc2ccccc2c1	-3%	71% (active)	47.2%	-10%	85% (active)	73% (active)	0%	83% (active)	61.8%	-6%	9%	-17.1%	3%	74% (active)	83.6% (active)	-15%	55%	42.3%
CCCCCCCC/C=C\CCCCCCCC(=O)NCCN(C)C	-1%	99% (active)	99.3% (active)	5%	100% (active)	99.4% (active)	33%	99% (active)	99.5% (active)	2%	99% (active)	68.2%	2%	99% (active)	97.2% (active)	22%	99% (active)	99.5% (active)
Cc1ccc(NC(=S)SCc2ccc(Cl)cc2)cc1C	12%	94% (active)	94.9% (active)	-5%	60%	98.2% (active)	1%	94% (active)	98% (active)	-4%	34%	86.8% (active)	18%	68%	97.5% (active)	1%	82% (active)	98.6% (active)
CCC[CH2][Ge]([CH2]CCC)([CH2]CCC)[O]C(=O)CC(=O)c1ccccc1	10%	62%	53.3%	-3%	65%	45.1%	6%	41%	32.2%	1%	20%	43.5%	-17%	27%	79.5% (active)	-1%	46%	67.4%
CC(C)SC(=S)Nc1ccc(Cl)cc1	-5%	92% (active)	97.8% (active)	-1%	98% (active)	99% (active)	8%	88% (active)	97% (active)	-18%	64%	96.8% (active)	0%	91% (active)	99% (active)	5%	96% (active)	98.9% (active)
CC1(C)CC(=N/O)/C(=N/O)C(=N\NC(N)=S)/C1	7%	54%	69.9%	-2%	35%	49.1%	1%	63%	76.9% (active)	-12%	28%	30.2%	-1%	47%	64.9%	-3%	62%	73.5% (active)
CCCCCSc1nc2ncnc(N)c2[nH]1	1%	4%	6.25%	1%	9%	-2.95%	-10%	-2%	1.65%	4%	6%	28.9%	7%	16%	-5.5%	0%	8%	-14.5%
CCOC1NC(=S)N(C2CCCCC2)C1(C)C (stereo not given)	-2%	10%	10.8%	-2%	3%	1.1%	-1%	11%	11.8%	-2%	-11%	75.6% (active)	-2%	-9%	-19%	-6%	1%	16.6%
Clc1cc(Cl)c2c(c1)nc(Cl)c1cc(Cl)ccc12	-13%	1%	97% (active)	-13%	7%	99% (active)	-5%	1%	97.6% (active)	-1%	2%	98.5% (active)	-5%	1%	98.7% (active)	-14%	-20%	98.6% (active)
COc1ccc2nc3cccc([N+](=O)[O-])c3c(NCCO)c2c1	75% (active)	95% (active)	86.6% (active)	78% (active)	98% (active)	90% (active)	82% (active)	96% (active)	87.8% (active)	68%	97% (active)	87.2% (active)	24%	86% (active)	86.9% (active)	77% (active)	96% (active)	87.8% (active)
Nc1ccc(S(=O)(=O)Nc2cc(Cl)cc(Cl)c2)cc1	-4%	92% (active)	99.5% (active)	-4%	100% (active)	97.2% (active)	-4%	99% (active)	99.3% (active)	-15%	99% (active)	97.3% (active)	3%	99% (active)	99.2% (active)	1%	99% (active)	98.2% (active)
COc1ccc(OC)c(NC(=O)CCCC(=O)CC(=O)c2cccnc2)c1	63%	62%	4.45%	50%	53%	1.8%	69%	70% (active)	-5.2%	53%	55%	39.8%	57%	62%	-4.8%	63%	63%	-8.55%
O=C(NCCc1c(-c2ccccc2)[nH]c2ccccc12)C(F)(F)C(F)(F)F	21%	21%	86.5% (active)	1%	1%	91% (active)	33%	33%	84.8% (active)	4%	4%	81.6% (active)	5%	5%	79% (active)	23%	23%	30.1%
c1ccc(CC(Cc2ccccc2)c2cccnc2)cc1	18%	84% (active)	98.7% (active)	21%	62%	98.3% (active)	35%	89% (active)	98.7% (active)	34%	66%	97.9% (active)	43%	88% (active)	99% (active)	25%	84% (active)	98.3% (active)
CCS(=O)(=O)C(C(O)C(O)C(O)C(O)CO)S(=O)(=O)CC (stereo not given)	-3%	-6%	16.2%	-2%	-6%	8.95%	-2%	-2%	7.25%	0%	-10%	43.5%	0%	4%	-2%	-4%	-10%	-7.05%
